Laboratory results from ChEMBL document CHEMBL3988442, “University of Dundee, Small-Polar-MMV Screening Library” (2021).
Among all 48,000 compounds or so, about 13,000 (27%) showed an effect of 50% or more. The list shows a part of the results.

What follows are molecules tested on Wolbachia pipientis (assay: Anti-Wolbachia Cell-Based Screen). Details: 5 µM.
Format: functional
Set-up: scale not given: in the data most compounds retested in dose-response had high values
With `CCc1nc(C)c(C2CC(=O)Nc3c2c(-c2ccccn2)nn3C)[nH]1` (stereo not drawn) the “Percent Effect” value was 6.33%. For `CCC(C)NC(=O)CCNC(=O)c1c[nH]cc1-c1cccc(OC)c1` (stereo not drawn), the “Percent Effect” value was -21.59%. For `CCn1c(C)nnc1CN(C)C1CCN(CCc2ccncc2)C1` (stereo not drawn), the “Percent Effect” value was 1.632%. `Cc1cnn(Cc2cc(F)ccc2F)c1NC(=O)C1CCOCC1` was tested, and the “Percent Effect” value was -4.081%. For `CC1CCN(C(=O)CSc2nc3c(cnn3CCO)c(=O)[nH]2)CC1`, the “Percent Effect” value was 123.1%. In the case of `O=C(c1ccc[nH]1)N1Cc2nccn2CC(Cn2ncccc2=O)C1` (stereo not drawn), the “Percent Effect” value is reported as 107.9%. With `Cc1cc(Nc2ccc(F)cn2)cc(C2CCCN2)n1` (stereo not drawn) the “Percent Effect” value was 111.9%. For `C=C(C)CN1C(=O)CC(Cc2ccc(F)cc2)C1=O` (stereo not drawn), the “Percent Effect” value was -35.72%. In the case of `Cc1nc2cc(=O)[nH]n2c(C)c1CNC(=O)C(C)(C)c1ccccc1`, the “Percent Effect” value is reported as -10.11%. With `Cc1ccc(CNC2CCCc3c2cnn3C)s1.Cl` (stereo not drawn) the “Percent Effect” value was 1.48%. `COc1ccc(CNCc2ccnc(N3CCCCC3)c2)cc1OC` was tested, and the “Percent Effect” value was 4.647%. For `O=C(NCCN1CCCCC1=O)C1CCC(=O)N(C2CCCC2)C1` (stereo not drawn), the “Percent Effect” value was -13.2%. `CCc1ccc(S(=O)(=O)Nc2cnc(N3CCOCC3)nc2)cc1` was tested, and the “Percent Effect” value was 1.019%. For `Cc1cccc(-n2cc(C(=O)N3CCn4c(C)nnc4C3)nn2)c1`, the “Percent Effect” value was 7.104%. `CCc1ccccc1OC1CN(C(=O)c2ccsc2)C1` was tested, and the “Percent Effect” value was -5.309%. For `COCC(=O)N1CCN(C)CC(Cc2cc(N(C)C)ncn2)C1` (stereo not drawn), the “Percent Effect” value was 95.35%. `CNCC(=O)N1CCC(c2cccc(Oc3ccccc3)n2)CC1` was tested, and the “Percent Effect” value was 178.2%. With `Fc1cnc(N2CC[C@@H]3O[C@@H](COCc4cccnc4)CC[C@@H]32)nc1.O=C(O)C(F)(F)F` the “Percent Effect” value was -5.936%. In the case of `CC(=O)N1C[C@@H](c2ccsc2)[C@@H]2CN(CC3CCCCC3)CC[C@@H]21`, the “Percent Effect” value is reported as 84.31%. `Cc1ccc2cccc(C(=O)NCCOCC3CC3)c2n1` was tested, and the “Percent Effect” value was 4.026%. For `O=C(C[S+]([O-])Cc1cccc(Cl)c1)NC1CCCC1` (stereo not drawn), the “Percent Effect” value was -4.291%. `CCN1CCC2(CCC1=O)CN(c1cnc3ccccc3n1)CCN2C` (stereo not drawn) was tested, and the “Percent Effect” value was 10.67%. With `CNc1nc(C(=O)NCc2cccnc2N(C)C)cs1` the “Percent Effect” value was -18.64%. With `CC(C)(C)c1nc(CN2CCCC2Cn2cncn2)no1` (stereo not drawn) the “Percent Effect” value was 86.44%. For `Cc1cc(NCCCNc2cccnc2)n2nc(C)c(C)c2n1`, the “Percent Effect” value was 88.33%. `O=C(C1CCOC1)N1CCC(Cn2cc(-c3ccsc3)nn2)CC1` (stereo not drawn) was tested, and the “Percent Effect” value was -11.04%. With `CNC(=O)[C@@H]1C[C@@H](NC(=O)c2ccc(OC)o2)CN1Cc1sccc1C` the “Percent Effect” value was 3.708%. For `COC(=O)N1CCc2ccccc2C1C(=O)NCc1ccco1` (stereo not drawn), the “Percent Effect” value was 14.18%. For `CC(C)(NS(C)(=O)=O)c1nc(-c2ccc(F)cc2Cl)no1`, the “Percent Effect” value was 95.59%. In the case of `Cc1csc(N2CCN(C(=O)c3cc(Cl)c[nH]3)CC2)n1`, the “Percent Effect” value is reported as -16.71%. For `COc1ccc2c(c1)C(=O)CC1(CCN(Cc3ccc(F)cc3)CC1)O2`, the “Percent Effect” value was 107.4%. In the case of `COC(=O)C(C)(C)NC(=O)C1CC(=O)N(C)C1` (stereo not drawn), the “Percent Effect” value is reported as -1.781%. `Cc1cnc(C(=O)N2CCc3ncnc(C)c3CC2)cn1` was tested, and the “Percent Effect” value was -11.83%. For `COc1cccc(C)c1C(=O)N1CCc2ncnc(NCCO)c2CC1`, the “Percent Effect” value was -30.82%. In the case of `Cc1ccccc1CN(C)Cc1nc2c(cnn2C)c(=O)[nH]1`, the “Percent Effect” value is reported as 16.78%. In the case of `O=C(CCn1cccc1)NCc1ccc(CN2CCCCCC2)o1`, the “Percent Effect” value is reported as 106.7%. `Cn1cccc1CN1CCC2(CC1)CN(c1ccccc1)C(=O)CO2.O=C(O)C(F)(F)F` was tested, and the “Percent Effect” value was 80.65%. With `Cc1cccc2nc(CN3CCCC(C)C3)cc(=O)n12` (stereo not drawn) the “Percent Effect” value was 12.06%. `Cc1ccc(C(=O)N2CCC3(CC2)c2ccccc2[C@@H](N)[C@@H]3O)c(=O)[nH]1` was tested, and the “Percent Effect” value was 1.157%. For `COCCNS(=O)(=O)c1ccc(CNc2ncccc2C#N)cc1`, the “Percent Effect” value was 18.7%. In the case of `COCC(=O)NC[C@H]1CC[C@H](c2nnc(-c3ccncc3)o2)CC1`, the “Percent Effect” value is reported as 130.9%. For `CC1CCCCN1Cc1nc(Cc2ccccc2)no1` (stereo not drawn), the “Percent Effect” value was -14.27%. `Cc1c(NCC(C)(C)C)cccc1C(=O)NCc1ncnn1C` was tested, and the “Percent Effect” value was -8.622%. With `CCN1CC(O)CN(C(=O)c2ccc(SC)cc2)CC1=O` (stereo not drawn) the “Percent Effect” value was 105.2%. In the case of `Cc1cccc(CN2CC3(CCNCC3)OCC2=O)n1`, the “Percent Effect” value is reported as -5.931%. For `CCCS(=O)(=O)N1CCN(C(=O)CO)CC1`, the “Percent Effect” value was 9.785%. In the case of `Cn1ccc(NC(=O)CN2CCC(Oc3cnccn3)CC2)n1`, the “Percent Effect” value is reported as 107.4%. With `CC(C)(C)c1cc(=O)n2c(n1)SCC(C(=O)NCc1ccco1)C2` (stereo not drawn) the “Percent Effect” value was 102.3%. In the case of `COc1ccc(CN2C[C@@H]3OCC(=O)N(CC(N)=O)[C@@H]3C2)cc1`, the “Percent Effect” value is reported as -8.877%. In the case of `CCN1CC2(CC1=O)CN(Cc1cnn(C)c1)CCN(C(=O)C(C)C)C2.O=C(O)C(F)(F)F` (stereo not drawn), the “Percent Effect” value is reported as -2.77%. In the case of `CCN(CC)C(=O)CCNC(=O)c1ccccc1N1CCOCC1`, the “Percent Effect” value is reported as -16.45%. `Cl.O=C([C@H]1CCCO1)N1CCC2(CC1)CNCc1ccccc12` was tested, and the “Percent Effect” value was -10.28%. In the case of `Cc1cnn(CC(C)NCc2csc(-c3ccsc3)n2)c1` (stereo not drawn), the “Percent Effect” value is reported as 2.803%. With `CC(CNCc1ccc(Cl)c(Cl)c1)Oc1ccccn1.Cl` (stereo not drawn) the “Percent Effect” value was 9.6%. With `CN(Cc1nccn1CC(F)(F)F)C(=O)c1cccc(N(C)C)c1` the “Percent Effect” value was 107.5%. In the case of `c1ncc2c(n1)CN(CC1CCCCO1)CC2` (stereo not drawn), the “Percent Effect” value is reported as -13.48%. With `CN(Cc1ccc(Cl)cc1)S(=O)(=O)N(C)Cc1cnn(C)c1` the “Percent Effect” value was -1.179%. `O=C(c1cc[nH]n1)N1CCC(c2nccn2Cc2ccncc2)CC1` was tested, and the “Percent Effect” value was -13.9%. With `CCc1cc(CNC(=O)C2CCC(=O)N(Cc3ccccc3F)C2)on1` (stereo not drawn) the “Percent Effect” value was -10.8%. For `C/C=C(\C)CN1C[C@@H](NC(=O)c2ccc(O)c(Cl)c2)C[C@H]1C(=O)NCC`, the “Percent Effect” value was -9.176%. For `O=C(NCCc1ccncc1)c1cccnc1OCC(F)(F)F`, the “Percent Effect” value was 113.2%. For `Cc1cc(CN2CCc3nn(C)c(=O)cc3C2)no1`, the “Percent Effect” value was -29.82%. For `Cc1cccnc1CN1CCC(c2nnc(Cn3cccn3)n2C)CC1`, the “Percent Effect” value was 7.8%. With `COCCOc1ccccc1CNCc1c(C)nn(C)c1N(C)C` the “Percent Effect” value was 3.924%. With `Cc1c2c(C(F)F)cc(SCC(=O)O)nc2nn1C` the “Percent Effect” value was 97.91%. With `O=C(NC1CCC(C(=O)N2CCSCC2)CC1)N1CCOCC1` (stereo not drawn) the “Percent Effect” value was -2.912%. With `COCc1cn(C2CCN(C(=O)c3ccc(F)c(C)c3)CC2)nn1` the “Percent Effect” value was 14.23%. For `CCn1c(C2CCN(C(=O)COCC(F)(F)C(F)F)CC2)n[nH]c1=O`, the “Percent Effect” value was 14.31%.
